CtBP-E1A blk = blocks the CtBP interaction with E1A; activity change, % (test concentration not listed); hit rate 0.49% among 340,000; AlphaScreen GST-E1A/His-CtBP binding, 1536-well; hits give low values; in the data active = activity change below about -65%; inconclusive = mostly about -30% to -63%
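Steps: dispense buffer (Tris pH 8.0, NaCl 300 mM, TCEP 1 mM, BSA, Tween 20); add 5X protein mix (GST-E1A, His-CtBP, 125 nM each); pin 23 nL compound; 2 h at 37 °C, dark; add 5X beads (50 ug/mL); 1 h; read.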
TDP1 inh = TDP1 (human) enzyme inhibition | Q9NUW8 | Potency, µM (highest dose often 130 µM), most hits filed as inhibitors | recombinant TDP1, AlphaScreen DNA substrate cleavage | AID 485290 | hit rate 0.28% among 350,000; also: nearly all actives have a fitted effect of over 40% in size
Target sequence (Q9NUW8 whole entry, looked up): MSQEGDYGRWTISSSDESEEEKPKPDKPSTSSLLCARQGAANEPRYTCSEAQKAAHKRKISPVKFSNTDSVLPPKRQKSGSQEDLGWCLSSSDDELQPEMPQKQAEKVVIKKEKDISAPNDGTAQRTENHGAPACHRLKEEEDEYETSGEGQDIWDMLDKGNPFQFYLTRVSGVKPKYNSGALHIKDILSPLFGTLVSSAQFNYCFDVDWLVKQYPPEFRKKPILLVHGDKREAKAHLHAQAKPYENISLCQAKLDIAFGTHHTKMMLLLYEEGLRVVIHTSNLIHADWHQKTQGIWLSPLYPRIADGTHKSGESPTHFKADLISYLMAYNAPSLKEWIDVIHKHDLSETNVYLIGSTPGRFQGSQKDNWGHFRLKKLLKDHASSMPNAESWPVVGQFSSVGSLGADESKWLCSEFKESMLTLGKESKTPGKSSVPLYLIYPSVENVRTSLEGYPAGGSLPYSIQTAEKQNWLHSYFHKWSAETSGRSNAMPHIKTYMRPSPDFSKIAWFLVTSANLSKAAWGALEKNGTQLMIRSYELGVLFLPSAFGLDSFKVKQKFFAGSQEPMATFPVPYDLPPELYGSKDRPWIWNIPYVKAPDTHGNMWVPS
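Recombinant E. coli-expressed Tdp1 (1 nM) preincubated with compound 15 min at RT, then 5'-biotin/3'-phosphotyrosine-FITC DNA substrate (15 nM) added for 5 min. AlphaScreen beads (10 ug/ml) added, 10 min RT; tyrosine-FITC cleavage read as signal loss.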
IL-1B inflam inh = inflammasome signaling inhibition, IL-1 beta readout | THP-1 LPS/ATP IL-1B secretion, AlphaLISA, 16 h; hits give low values | activity change, % at 57.5 µM | hit rate 4.7% among 360,000 | AID 743279; in the data active = activity change below about -50%; inconclusive = mostly about -30% to -49%
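THP-1 cells pretreated 1 hr with compounds (up to 57.5 uM final), then stimulated with LPS (250 ng/mL final) plus ATP (1.25 mM final); secreted IL-1B measured by AlphaLISA after 16 hr, decreased signal indicating inhibition.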
DT40 TDP1 CPT = DT40-hTDP1 cell growth loss with CPT. chicken DT40 Tdp1-/-;hTDP1 cells + 20 nM CPT, ATP luminescence, 48 h. hit rate 12% among 420,000. AID 686979. Potency, µM (doses to about 46.2 µM), hits mostly inhibitors; also: nearly all actives have a fitted effect of over 55% in size
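Cell growth measured by CellTiter-Glo luminescence after a minimum 48 h, 37 C compound exposure with 20 nM CPT in Tdp1-knockout DT40 cells stably expressing hTDP1, seeded 400/well; qHTS titration format.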
Six1-Eya2 inh = blocks human Six1 binding to Eya2; hit rate 0.56% among 360,000; AID 651725; AlphaScreen GST-Six1/His-Eya2 binding, biochemical; hits give low values; activity change, % (concentration not given with the values); Q15475+O00167; in the data active = activity change below about -65%; inconclusive = mostly about -30% to -63%
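GST-Six1 + His-Eya2 (5X stock: 250/500 nM); Tris pH 8.0, 300 mM NaCl, 0.05% BSA, 0.02% Tween 20; GSH donor/Ni acceptor beads; 1 h 37 °C dark; AlphaScreen readout.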
DT40 TDP1 no CPT = qHTS for Inhibitors of human tyrosyl-DNA phosphodiesterase 1 (TDP1): qHTS in cells in absence of CPT. AID 686978, 2013. DT40 Tdp1-/- hTDP1 cells, no CPT, ATP luminescence, 48 h. Potency, µM (series often up to 46.2 µM), most hits filed as inhibitors. hit rate 15% among 420,000; also: nearly all actives have a fitted effect of over 55% in size
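Cells were dispensed at 400 per well, compounds added by pin tool, plates incubated ≥48 hr at 37 °C, then CellTiter-Glo added for 30 min at room temperature before luminescence reading. Line: DT40 Tdp1-/- complemented with hTDP1; camptothecin omitted.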
Of the large screens only hits and unclear results are named; the others gave an inactive call. In the library only some 18% were active in any assay of this set; here they are far more common. Unless noted, calls follow the shape of the dose curve; as a rule, active = well fitted curve in the direction sought with a large enough effect; inconclusive = small, poorly fitted or top-dose-only effect, or another doubt; inactive = no such curve, though single readings can be large; an effect the other way counts as inactive or inconclusive.

O=C(c1cc(-c2cccnc2)nc2ccccc12)N1CCN(S(=O)(=O)c2cccs2)CC1	DT40 TDP1 CPT inconclusive, DT40 TDP1 no CPT 23.1µM (no result: CtBP-E1A blk)
CCCCC(=O)Nc1ccc(C(=O)N2CCN(c3ccccc3OC)CC2)cc1	DT40 TDP1 CPT inconclusive
Cc1nn(CCCC(=O)NCc2ccccc2Br)c(=O)c2c1sc1ccccc12	none (no result: CtBP-E1A blk, IL-1B inflam inh, Six1-Eya2 inh)
O=C(O)C1=NN(c2ccccc2)C(=O)CC1	none
Cc1nc(C(=O)Nc2cc(Cl)ccc2Cl)nn1-c1cc(OC(C)C)c(Cl)cc1Cl	DT40 TDP1 CPT 16.4µM, DT40 TDP1 no CPT 11.6µM
Cc1ccccc1NC(=O)c1csc2c1CCCC2	DT40 TDP1 CPT 5.8µM, DT40 TDP1 no CPT 21µM
COc1ccc(C)cc1N1C(=N)/C(=C2/Nc3ccccc3S2)C(c2ccccc2)C1=O (stereo not drawn)	DT40 TDP1 CPT 6.51µM, DT40 TDP1 no CPT 3.66µM
Oc1ccc(/C=N/N(c2ccccc2)c2ccccc2)cc1O	DT40 TDP1 CPT 10.3µM, DT40 TDP1 no CPT inconclusive
O=C(CC(Nc1ccccc1Cl)C(=O)OCC(=O)c1cccs1)c1ccccc1 (stereo not drawn)	DT40 TDP1 CPT inconclusive

Screening results: PubChem BioAssay, National Center for Advancing Translational Sciences (NCATS)
